Only some compounds are listed: those with a hit (about 5.2% of all), similar ones and a draw of the others.
NadD inh: inhibitors of S. aureus NadD, primary screen, biochemical, colorimetric, uHTS; Nicotinate-nucleotide adenylyltransferase NadD (Staphylococcus aureus N315); purified NadD enzyme, colorimetric absorbance read-out; inhibition, % at 20 µM; 0.78% of 360,000 active; AID 602399, 2012; in the data active = inhibition above about 26%
SKN-1 inh: suppressors of acrylamide-induced Pgst-4::GFP reporter in worms, primary screen, SKN-1 inhibitor project, whole organism, uHTS, GFP/RFP fluorescence ratio, strain VP596. C. elegans VP596 Pgst-4::GFP/RFP ratio, 24 h. inhibition, % at 21.8 µM. 0.49% of 360,000 active. AID 624304, 2012;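 active = interference check ratio from 0.5 to 1.5 plus GFP to RFP signal ratio inhibition reaching or exceeding a fixed threshold, cut at about 30% in these data, passing the limit was not always enough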
Vif inh: HIV Vif self-association inhibitors, primary screen, imaging, HEK293T, single point; inhibition, % at 7.49 µM; AID 602346, 2012; 0.35% of 340,000 active; HEK293T cells, Vif self-association by quenched fluorescence, 24 h; in the data active = inhibition above about 50%, passing the limit was not always enough
GRIN3A LBD mod: binders of NR3A ligand-binding domain, primary screen, biophysical, differential scanning fluorimetry, uHTS. NR3A LBD differential scanning fluorimetry, Tm shift; 0% = protein alone, 100% = glycine-bound protein. Tm shift relative to glycine control, % at 25 µM. 2.5% of 340,000 active;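 active = melting temperature shift of at least 10% of the positive control shift, at one fixed dose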
esBAF inh: Bmi1 luciferase reporter increase in mESCs, primary screen, esBAF inhibitor project, mouse ES cells, Bmi1 luciferase knock-in, single point; 2% of 350,000 active; reporter increase, % at 12.5 µM; 24 h; 100% = twice the neutral-well signal; in the data active = activation above about 40%;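 also: 0% = median of the plate's neutral control wells and 100% = double that signal; a rise in the Bmi1 reporter signal indicates esBAF inhibition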
SMARCA2 act: SMARCA2 (BRM) function activators, primary screen, cell-based, luminescence, high throughput; activation, % at 9.1 µM; 1% of 370,000 active; MG213 cells, MMTV-luciferase reporter, dexamethasone, overnight; in the data active = activation above about 7.8%;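 also: 0% = vehicle wells and 100% = reference activator wells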
The depositor's hits bear a star; · = no result shown; ! = not confirmed by another sample.

SMILES | NadD inh | SKN-1 inh | Vif inh | GRIN3A LBD mod | esBAF inh | SMARCA2 act
O=C(NC1CCCC1)c1cc(-c2cccs2)on1 | 9.7 | 26.8 | · | 0.0 | 4.2 | 1.4
C[C@@H]1CN([C@@H](C)CO)C(=O)Cc2cc(NC(=O)Nc3ccccc3)ccc2O[C@H]1CN(C)S(=O)(=O)c1ccc(Cl)cc1 | · | · | · | · | -1.7 | ·
CCOc1ccc(NC(=O)CCC(=O)NNC(=O)Nc2ccc(Cl)cc2)cc1 | 0.2 | 3.0 | -0.6 | 11.8* | · | -1.1
COc1ccc(OC)c(NC(=O)c2cc(-c3cc(C)ccc3O)n[nH]2)c1 | 2.2 | 14.7 | -12.5 | 37.4* | 0.3 | 1.2
O=C(CSc1nc2ccccc2s1)NNC(=O)Nc1ccc(Cl)c(Cl)c1 | 9.1 | -3.9 | -10.2 | 25.5* | -9.2 | -2.4
CC(C)(C)c1csc(NC(=O)c2cccs2)n1 | -0.6 | 9.9 | · | -0.6 | 103.2* | 1.1
COc1ccccc1NC(=O)c1cc2ccc(O)cc2o/c1=N\O | 1.1 | 1.8 | -9.1 | 35.6* | 26.4 | -1.1
CC(C)(C)CC(=O)Nc1nnc(-c2cccs2)s1 | 4.1 | 1.9 | · | -2.7 | 48.0* | -2.4
CC(C)c1nc2sc3c(SCC(=O)NCc4ccco4)ncnc3c2c2c1CCC2 | 46.3* | -5.6 | · | -1.8 | · | -1.8
CC1=C/C(=C(/c2cc(C)c(O)c(Br)c2)c2ccccc2S(=O)(=O)O)C=C(Br)C1=O | -6.9 | 50.5* | 15.7 | -0.2 | -43.1 | -3.4
COc1ccc(C2=NOC(C(=O)NCc3ccco3)C2)cc1 (stereo not given) | -2.9 | 15.8 | -2.1 | 11.2* | 0.7 | 1.6
CC(C)(C)S(=O)N1Cc2cc(C(=O)NCCCN3CCOCC3)nc(-c3cccc(C#CCC4CCCC4)c3)c2[C@@H]1CCO (stereo not given in full) | · | · | · | · | -0.2 | ·
COc1ccc(S(=O)(=O)Nc2ccc3c(c2)C(=O)N([C@@H](C)CO)C[C@@H](C)[C@H](CN(C)C(=O)NC2CCCCC2)OCCCC[C@@H](C)O3)cc1 | · | · | · | · | 15.1 | ·
C[C@H]1CN([C@@H](C)CO)S(=O)(=O)c2ccc(C#CCN(C)C)cc2O[C@@H]1CN(C)Cc1ccccc1F | · | · | · | · | -5.0 | ·
O=C(O)c1ccc(N/C(=N\S(=O)(=O)c2ccc(Cl)cc2)c2ccccc2)cc1 | -8.2 | -8.6 | 13.1 | 0.1 | 0.5 | -1.1
COc1ccc(CN(C)C[C@@H]2Oc3ccc(NS(=O)(=O)c4c(C)noc4C)cc3CC(=O)N([C@H](C)CO)C[C@H]2C)cc1 | · | · | · | · | 4.7 | ·
COc1ccc(N=C2NC(=O)S/C2=C\c2ccc(N(C)C)cc2)cc1 | 18.5 | 54.5 | 103.7* | -2.8 | · | 0.5
CCCSc1nsc(NC(=O)Nc2ccc(F)cc2F)n1 | -2.4 | 21.2 | -4.4 | 13.7* | 5.5 | -2.0
COc1ccc(C(=O)Nc2ccc(S(=O)(=O)N3CCCC3)cc2)cc1 | -7.9 | -2.6 | -1.9 | 14.4* | · | -0.7
CN(CCC1CCCCO1)C(=O)CCc1nnc(C2CCCCC2)o1 (stereo not given) | -3.3 | 4.2 | -0.5 | -1.7 | 54.8* | 1.2
O=C(NC(=S)Nc1nc2ccccc2s1)c1cccs1 | -1.5 | 6.9 | -17.8 | 27.4* | -7.7 | 7.0
COc1ccc(CN2C(=O)Cc3c2nc(N)c2c(N)nc(N4CCOCC4)c(C#N)c32)cc1 | 25.7 | -12.4 | -0.3 | 1.7 | · | -1.4
Cc1ccccc1S(=O)Cc1ccc(C(=O)NCCN2CCOCC2)o1 (stereo not given) | 2.0 | 18.7 | -0.2 | 0.1 | -1.4 | -2.6
C[C@H](CO)N1C[C@H](C)[C@H](CN(C)C(=O)Nc2ccccc2F)Oc2cc(-c3ccc(C(=O)N(C)C)cc3)ccc2S1(=O)=O | · | · | · | · | 1.6 | ·
CCCC(=O)Nc1ccc2c(c1)OC[C@H](C)N(CCC(F)(F)F)C[C@@H](C)[C@@H](OC)CN(C)C2=O | · | · | · | · | -0.5 | ·
SMILES | NadD inh | SKN-1 inh | Vif inh | GRIN3A LBD mod | esBAF inh | SMARCA2 act
COc1ccc(NC(=O)Nc2ccc3c(c2)C(=O)N([C@H](C)CO)C[C@@H](C)[C@H](CN(C)C(=O)C2CCCCC2)OCCCC[C@H](C)O3)cc1 | · | · | · | · | 2.4 | ·
CCCN1C[C@@H](C)[C@H](OC)CN(C)C(=O)c2ccc(NC(=O)c3ccccc3F)cc2OC[C@@H]1C | · | · | · | · | -0.2 | ·
O=[N+]([O-])c1ccccc1OCCCn1cnc2ccccc21 | -2.8 | 0.4 | -6.3 | -0.3 | 64.6* | 6.1
O=C(O)C1CCCC2CN3CCc4c([nH]c5ccccc45)C3C(O)C21 (stereo not given) | -2.9 | 37.2* | -1.5 | 0.8 | 2.0 | 3.9
C[C@@H]1CN([C@H](C)CO)C(=O)CCCn2nncc2CO[C@@H]1CN(C)Cc1cccc(C(=O)O)c1 | · | · | · | · | 2.4 | ·
COc1ccc(Cl)cc1C(=O)O/N=C(\N)c1ccccn1 | -1.5 | 3.6 | -5.6 | 0.2 | 11.0 | 7.8*
Cn1c(=N)n(CC(=O)C(C)(C)C)c2ccccc21 | -1.6 | 22.3 | 1.2 | 0.2 | 50.6* | 3.3
O=C(NNC(=O)c1cccc2ccccc12)c1ccc(Cl)c(Cl)c1 | -0.8 | 20.1 | -2.0 | -3.6 | 9.4 | 2.9
C[C@@H]1CN([C@H](C)CO)C(=O)c2cccc(NC(=O)C3CCCCC3)c2O[C@@H]1CN(C)S(=O)(=O)c1ccccc1 | · | · | · | · | 2.5 | ·
CCCCCCCCCc1nc2sc3c(c2c(=O)n1NC(=O)c1ccc([N+](=O)[O-])cc1)CC(C)(C)OC3 | 22.0 | -0.5 | 0.7 | 23.8* | · | 2.5
N/C(=N\OC(=O)c1ccc(Cl)cc1)c1cccnc1 | -3.8 | 28.9* | · | 3.0 | 68.0* | 4.8
Oc1ccc(N=Nc2ccccc2)cc1 | -0.5 | 4.4 | 9.7 | 4.9 | 6.1 | 3.2
COc1ccc(CCNC(=O)C2CC(c3cccc([N+](=O)[O-])c3)=NO2)cc1 (stereo not given) | -3.2 | 3.2 | 38.7 | 1.9 | 70.0* | 5.9
O=[N+]([O-])c1ccc(Cl)cc1N/N=C/c1ccncc1 | 0.0 | -8.0 | 12.0 | -0.5 | 1.9 | -1.4
O=C(O)C(=O)/C(=C\c1ccsc1)c1ccc2ccccc2n1 | 1.7 | -3.1 | 13.5 | 2.0 | 55.7* | 3.2
CCc1ccc(NC(=O)c2cccnc2)cc1 | -4.2 | 3.7 | 3.7 | -2.6 | 46.0* | 2.8
O=C(c1ccc(NC(=O)C2(c3ccccc3)CCOCC2)cc1)N1CCOCC1 | -0.7 | -10.4 | -1.9 | -2.7 | · | -3.6
O=C1CNC(=S)N1Cc1ccc(F)cc1 | 0.5 | 13.3 | -2.2 | 72.0* | -3.5 | ·
COc1ccc(-c2nc(NC(=O)c3ccco3)sc2C)cc1 | -0.1 | 15.1 | -10.6 | · | 64.9* | -4.2
